Measurements taken from PubChem BioAssay (NCATS).
Where “and” joins values, the source holds several entries; their conditions need not be identical. Equal entries are not always repeated. Inconclusive results are not listed. Unmarked numbers belong to inactive results. Calls of active or inactive are those of the source. Calls follow the shape of the dose curve; as a rule, active = well fitted activation curve with a large enough effect; inconclusive = small, poorly fitted or top-dose-only effect; inactive = no such curve, though single readings can be large or run the other way.

Target: Cellular tumor antigen p53 (Homo sapiens) (UniProt P04637)
Sequence (P04637 whole entry, looked up): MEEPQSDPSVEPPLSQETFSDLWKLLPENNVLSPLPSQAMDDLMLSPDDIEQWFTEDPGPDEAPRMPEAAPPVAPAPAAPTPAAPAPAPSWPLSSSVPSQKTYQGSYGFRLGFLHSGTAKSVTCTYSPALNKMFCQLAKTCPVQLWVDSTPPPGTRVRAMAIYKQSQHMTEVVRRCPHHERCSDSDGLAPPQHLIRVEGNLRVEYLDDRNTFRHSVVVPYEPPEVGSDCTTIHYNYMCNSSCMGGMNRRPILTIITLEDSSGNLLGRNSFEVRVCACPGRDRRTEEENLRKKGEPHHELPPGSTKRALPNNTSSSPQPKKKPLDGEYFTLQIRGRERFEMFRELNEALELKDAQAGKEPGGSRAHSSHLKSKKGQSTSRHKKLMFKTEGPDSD
Assay: Primary qHTS for small molecule compounds that upregulate eGFP-tagged delta133p53alpha (in N-terminal) cells. (AID 2060322); also: nearly all actives have a fitted effect of over 75% in size;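 as to activation: series mostly up to about 56 µM; 0% = DMSO vehicle and 100% = reference activator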
Settings: NCI-H358 eGFP-delta133p53alpha fluorescence, 24 h; activation: hits give high values
Outline: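 NCI-H358 cells pre-induced 24 h with 10 ng/ml doxycycline to express N-terminal eGFP-delta133p53alpha, then dosed 24 h at 37C without doxycycline; fixed, Hoechst-stained, GFP intensity by laser scanning cytometry, normalized to DMSO (0%) and 57.5 uM 5-azacytidine (100%).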
Potency is read from the fitted curve at half-maximal effect.

Row | SMILES | activation | Potency
1 | COCCc1ccc(OCC2CO2)cc1 (stereo unspecified) | 7.53% | –
2 | CCn1c(=O)c2c(nc(C=Cc3ccc(OC)c(OC)c3)n2C)n(CC)c1=O | -8.1% | –
3 | CC(=O)O[C@@H]1CC2C3CCc4cc(OC(=O)c5ccccc5)ccc4C3CCC2(C)[C@H]1OC(C)=O (stereo partly specified) | 6.21% | –
4 | NC1CCN(c2cccc(Cl)n2)CC1 | -10.7% | –
5 | OCC(CO)N[C@H]1C[C@](O)(CO)[C@@H](O)[C@H](O)[C@H]1O | -11.7% | –
6 | CC(O)CN(CCN(CC(C)O)CC(C)O)CC(C)O (stereo unspecified) | 22% | –
7 | C/C(=N\O)[C@@H](C)NCC(C)(C)CN[C@H](C)/C(C)=N/O | -12.6% | –
8 | CC(C)N=C(N)/N=C(\N)Nc1ccc(Cl)cc1 | 0.837% | –
9 | C[n+]1ccccc1/C=N/O | 15.3% | –
10 | CS(=O)(=O)c1ccc([C@@H](O)[C@@H](CO)NC(=O)C(Cl)Cl)cc1 | 15.3% and 17.8% | –
11 | CC1=C(C(=O)O)N2C(=O)[C@@H](NC(=O)[C@H](N)c3ccccc3)[C@H]2SC1 | -27.6% | –
12 | Cc1c(Nc2ncccc2C(=O)O)cccc1C(F)(F)F | -5.08% | –
13 | Nc1ccc(C(=O)O)c(O)c1 | 20.9% | –
14 | CCCCOc1cc(C(=O)NCCN(CC)CC)c2ccccc2n1 | 0% | –
15 | CCN(CC)CCN | -0.837% | –
16 | CCOC(=O)N1CCC(n2c(=O)[nH]c3cc(Cl)ccc32)CC1 | -16.4% | –
17 | CC(C)(O)Cn1c(NC(=O)c2ccc(-c3cn[nH]c3)s2)nc2cc(CN3CCOCC3)ccc21 | – | 3.85 µM (active)
18 | NS(=O)(=O)c1cc(C(=O)O)cc(N2CCCC2)c1Oc1ccccc1 | -9.6% | –
19 | Cc1ccc(O)c([C@H](CCN(C(C)C)C(C)C)c2ccccc2)c1 | 10.7% | –

Row | SMILES | activation | Potency
20 | CN[C@@H]1[C@@H](O)[C@@H](O[C@@H]2[C@@H](O)[C@H](O[C@H]3O[C@H](CN)[C@@H](O)[C@H](O)[C@@H]3O)[C@@H](N)C[C@@H]2NC(=O)[C@@H](O)CN)OC[C@]1(C)O | -2.48% | –
21 | CCCSS/C(CCO)=C(\C)N(C=O)Cc1cnc(C)nc1N | – | 30.9 µM (active)
22 | C[C@@H]1C[C@H]2[C@@H]3C[C@H](F)C4=CC(=O)C(Cl)=C[C@]4(C)[C@@]3(F)[C@@H](O)C[C@]2(C)[C@@]1(O)C(=O)CO | -14.1% | –
23 | NC(=O)NC1N=C([O][Al])NC1=O (stereo unspecified) | 8.47% | –
24 | CCN(CC)S(=O)(=O)c1ccc(C(=O)O)cc1 | -11.7% | –
25 | Cc1oc(-c2ccccc2)nc1CCC(=O)c1ccc(CC2SC(=O)NC2=O)cc1 (stereo unspecified) | -3.95% | –
26 | CC(CNC1CCCCC1)OC(=O)c1ccccc1 (stereo unspecified) | -9.21% | –
27 | Nc1nc(F)nc2c1ncn2[C@@H]1O[C@H](COP(=O)(O)O)[C@@H](O)[C@H]1O | -4.99% | –
28 | Nc1ncn([C@@H]2O[C@H](CO)[C@@H](O)[C@@H]2O)c(=O)n1 | 26.1% | –
29 | Nc1ccc2cc3ccc(N)cc3nc2c1 | -35.1% | –
30 | C[C@@H](O)[C@H]1C(=O)N2C(C(=O)OCOC(=O)C(C)(C)C)=C(SC3CN(C4=NCCS4)C3)[C@H](C)[C@H]12 | -12.3% | –
31 | CC(C(=O)O)c1cccc(Oc2ccccc2)c1 (stereo unspecified) | 32.2% | –
32 | CN1CCCC(n2nc(Cc3ccc(Cl)cc3)c3ccccc3c2=O)CC1 (stereo unspecified) | 10.9% and 17.6% | –
33 | C#C[C@]1(O)CC[C@H]2[C@@H]3CCC4=Cc5oncc5C[C@]4(C)[C@H]3CC[C@@]21C | -14.2% | –
34 | COc1ccc(CCC(=O)c2c(O)cc(O[C@@H]3O[C@H](CO)[C@@H](O)[C@H](O)[C@@H]3O[C@@H]3O[C@@H](C)[C@H](O)[C@@H](O)[C@@H]3O)cc2O)cc1O | 22.6% | –
35 | COc1ccc(C(=O)N2CCN(CC(=O)N3CCOCC3)CC2)cc1 | 3.95% | –
36 | COc1ccc([C@@H]2CC(=O)c3c(O)cc(O[C@@H]4O[C@H](CO[C@@H]5O[C@@H](C)[C@H](O)[C@@H](O)[C@@H]5O)[C@@H](O)[C@H](O)[C@@H]4O)cc3O2)cc1O | 4.43% and 6.54% | –
37 | CCOC(=O)NNc1ccc(N(CC)CC(C)O)nn1 (stereo unspecified) | 15.1% | –
38 | OCCc1ccccc1 | 1.69% | –

Row | SMILES | activation | Potency
39 | O=C1C(O)=C(O)C(=O)C(O)=C1O | -14.1% | –
40 | O=C(O)Cn1c(C(=O)Nc2nc(-c3ccccc3Cl)cs2)cc2ccccc21 | 5.08% | –
41 | CN(C)CCN(Cc1ccsc1)c1ccccn1 | -27.6% | –
42 | COc1ccc(CC2SC(=O)NC2=O)cc1C(=O)NCc1ccc(C(F)(F)F)cc1 (stereo unspecified) | -5.55% | –
43 | Nc1ccc(S(=O)(=O)c2ccc(N)cc2)cc1 | 7.53% | –
44 | CCCC(=O)O[C@]1(C(=O)CCl)[C@@H](C)C[C@H]2[C@@H]3CCC4=CC(=O)C=C[C@]4(C)[C@@]3(F)C(=O)C[C@@]21C | -8.37% | –
45 | COc1ccc(S(=O)(=O)N2c3ccc(Cl)cc3[C@@](O)(c3ccccc3Cl)[C@H]2C(=O)N2CCC[C@@H]2C(N)=O)cc1OC | -10.9% | –
46 | CC1(C)[C@H](O[C@H]2O[C@H](C(=O)O)[C@@H](O)[C@H](O)[C@H]2O[C@@H]2O[C@H](C(=O)O)[C@@H](O)[C@H](O)[C@H]2O)CC[C@@]2(C)[C@H]1CC[C@]1(C)[C@H]2C(=O)C=C2[C@H]3C[C@@](C)(C(=O)O)CC[C@]3(C)CC[C@]21C | -5.71% | –
47 | C=CC(=O)Nc1cc(NC(=O)c2ccc(C)c(NC(=O)c3ccno3)c2)cc(C(F)(F)F)c1 | 4.58% | –
48 | COc1cc(C)nc(-n2nc(C)cc2OC)n1 | -12.6% | –
49 | CC(=O)Nc1c(I)cc(I)c(C(=O)O)c1I | -3.95% | –
50 | CCCCN(CCN(CCCC)C(=O)N1CCOCC1)C(=O)N1CCOCC1 | -21.8% | –
51 | NC[C@H]1O[C@H](O[C@H]2[C@@H](O)[C@@H](O[C@H]3O[C@H](CO)[C@@H](O)[C@H](N)[C@@H]3O)[C@H](N)C[C@@H]2N)[C@H](N)C[C@H]1O | 25.5% | –
52 | COc1ccnc2c1CCCCC2S(=O)c1nc2ccccc2[nH]1 (stereo unspecified) | 11.9% | –
53 | NC(CS)C(=O)O (stereo unspecified) | -24.3% | –
54 | COc1cc(/C=C/C(N)=O)cc(OC)c1OC | -18.6% | –
55 | O=C1c2cccc(O)c2C(=O)c2c(O)cccc21 | -22.6% | –
56 | CC[C@]12CCCN3CCc4c(n(c5ccccc45)[C@@](O)(C(=O)OC)C1)[C@@H]32 | 5.02% | –
